# Laboratory results published in PubChem BioAssay.
# Values without a mark were called inactive. Active and inactive are the calls of the source.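 The calls were made as follows: active = mean inhibition over 43.08%, the solvent-only control mean plus 3 SD; inactive = the rest.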
# Target: Nuclear receptor coactivator 3 (Homo sapiens) (UniProt Q9Y6Q9)
# Test: SRC3 coactivator transcriptional activity inhibitors, confirmation, cell-based, luminescence, quadruplicate (AID 588792);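 also: 0% = DMSO treated cells and 100% = gossypol at 36 µM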
# Conditions: HEK293 GAL4-SRC3 luciferase reporter, at 3.6 µM, hits give high values
# Nuclear receptor coactivator 3 (Homo sapiens), sequence (Q9Y6Q9 whole entry, looked up): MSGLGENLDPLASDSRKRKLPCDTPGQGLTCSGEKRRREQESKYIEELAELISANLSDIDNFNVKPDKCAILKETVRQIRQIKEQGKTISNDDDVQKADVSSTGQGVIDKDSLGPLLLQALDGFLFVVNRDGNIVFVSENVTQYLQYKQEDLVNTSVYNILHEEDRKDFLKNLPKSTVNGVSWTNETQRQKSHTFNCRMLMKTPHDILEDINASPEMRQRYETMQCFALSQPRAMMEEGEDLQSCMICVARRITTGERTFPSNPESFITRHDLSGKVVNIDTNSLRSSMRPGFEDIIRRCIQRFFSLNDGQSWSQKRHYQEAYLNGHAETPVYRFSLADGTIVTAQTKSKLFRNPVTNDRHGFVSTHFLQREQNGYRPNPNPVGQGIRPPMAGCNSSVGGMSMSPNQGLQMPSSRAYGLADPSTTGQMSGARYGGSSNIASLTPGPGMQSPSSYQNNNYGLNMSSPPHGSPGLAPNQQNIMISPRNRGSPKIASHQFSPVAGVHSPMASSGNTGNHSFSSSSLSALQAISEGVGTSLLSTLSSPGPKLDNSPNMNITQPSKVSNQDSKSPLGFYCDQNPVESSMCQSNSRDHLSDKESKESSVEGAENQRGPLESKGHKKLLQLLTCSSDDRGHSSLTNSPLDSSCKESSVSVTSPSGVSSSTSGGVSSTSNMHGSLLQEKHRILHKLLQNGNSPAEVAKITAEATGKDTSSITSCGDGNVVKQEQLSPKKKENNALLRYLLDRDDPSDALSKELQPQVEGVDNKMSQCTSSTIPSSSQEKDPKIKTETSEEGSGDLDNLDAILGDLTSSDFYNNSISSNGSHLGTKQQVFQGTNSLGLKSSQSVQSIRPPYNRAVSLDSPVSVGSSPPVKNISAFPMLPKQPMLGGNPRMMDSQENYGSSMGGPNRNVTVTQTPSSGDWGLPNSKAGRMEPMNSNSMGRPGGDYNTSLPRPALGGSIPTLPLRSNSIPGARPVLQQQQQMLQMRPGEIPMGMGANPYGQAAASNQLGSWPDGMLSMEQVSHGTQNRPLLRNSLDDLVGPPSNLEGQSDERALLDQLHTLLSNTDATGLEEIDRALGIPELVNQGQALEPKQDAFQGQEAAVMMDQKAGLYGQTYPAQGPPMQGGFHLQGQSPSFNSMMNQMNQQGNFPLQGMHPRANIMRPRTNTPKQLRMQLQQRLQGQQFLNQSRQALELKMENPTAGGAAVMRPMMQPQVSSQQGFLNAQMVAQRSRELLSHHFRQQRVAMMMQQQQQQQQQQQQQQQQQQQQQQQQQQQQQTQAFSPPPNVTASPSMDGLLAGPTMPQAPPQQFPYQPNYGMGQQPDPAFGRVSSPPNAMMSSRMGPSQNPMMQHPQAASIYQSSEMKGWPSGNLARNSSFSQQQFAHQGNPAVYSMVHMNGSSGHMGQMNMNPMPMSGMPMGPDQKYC
row,Compound,inhibition
1,NC(=S)Nc1cc(Cl)cc(Cl)c1,23.7%
2,CCN(CC)S(=O)(=O)c1cccc(NC(=O)Nc2cccc(C(F)(F)F)c2)c1,13.9%
3,Cc1ccc(S(=O)(=O)NCCC(=O)Nc2ccncc2)cc1C,-1.9%
4,CCOC(=O)c1c(C)sc2c1N(C(=O)CCl)c1cc(Cl)ccc1S2,-14.3%
5,O=C(CCSc1ccc(Cl)cc1)N1CCN(c2ccc(O)cc2)CC1,3.85%
6,CC(C)Nc1nc(Cl)nc(NNC(=O)C(C)Oc2ccccc2)n1 (stereo not given),-3.52%
7,CC(C)(C)CNC(=O)[C@]1(C)CCC[C@@]2(C)C3CC[C@@]4(C)C[C@]3(CCC21)CC4=O (stereo not given in full),9.18%
8,C=CC[C@@H](CC(=O)N(CCO)Cc1ccccc1)C(=O)N[C@@H](C)COC(=O)[C@@H](CC=C)Cc1ccc(F)cc1,5.89%
9,CCCCn1c(/N=C/c2ccc(N(C)C)cc2)nc2ccccc21,-1.05%
10,Cn1c(N)c(C(=O)COC(=O)C2CC(=O)N(Cc3ccccc3)C2)c(=O)n(C)c1=O (stereo not given),-0.18%
11,CCCCC(O)(CCCC)C(=O)NN(C(=O)OCC)c1ccccc1,11.9%
12,Cn1nc(CC(=O)Nc2ccc3c(c2)OCCO3)c2ccccc2c1=O,9.58%
13,Cc1ccc(S(=O)(=O)NCC(=O)N(c2ccccc2)C(C(=O)NCc2ccccc2)c2ccco2)cc1 (stereo not given),-2.76%
14,O=C(c1ccccc1)N1CCN(Cc2c[nH]c3ccccc23)CC1,8.59%
15,CCOc1ccc(N2C(=O)C(CC(=O)Nc3ccccc3)N(Cc3ccccn3)C2=S)cc1 (stereo not given),9.7%
16,C/C(=N\NC(=O)COc1ccccc1-c1ccccc1)c1ccc(O)cc1O,8.45%
17,Cc1ccccc1-n1nnnc1Sc1nnnn1-c1ccccc1,7%
18,CC(C)C[C@H]1CNC(=S)N1C[C@H]1CCCN1C[C@H](Cc1ccc(O)cc1)N1C[C@H](CC(C)C)N(CC2CCCCCC2)C1=S,21.1%
19,CCc1cccc(CC)c1C(OC(C)=O)c1cccnc1 (stereo not given),-15.7%
20,Cc1cccc(N2C(=O)c3cccnc3C2=O)c1,3.71%

row,Compound,inhibition
1,Cc1cc(C)n(-c2ccc(C(=O)Nc3cccc(S(=O)(=O)N(C)C)c3)cc2)n1,-2.01%
2,CCOc1ccc(N2C(=O)/C(=C/c3cc(OC)c(OC)c(OC)c3)N(CC(=O)OC)C2=S)cc1,18.9%
3,Cc1ccc(NC(=O)C2CCN(c3ncnc4c3nc3n4CCCCC3)CC2)cc1Cl,-20.6%
4,COc1ccc(-n2c(-c3ccc(Br)cc3)c[n+]3c2SC(C)C3)cc1 (stereo not given),12.5%
5,Cc1c(P(=S)(c2ccccc2)c2ccccc2)[n+]2ccccc2n1CCc1ccccc1,25.9%
6,c1cncc(CNc2ncnc3sc4c(c23)CCC4)c1,23.1%
7,O=C(CSc1nnc(COc2ccc(Cl)cc2)o1)N1CCOCC1,-3.82%
8,CCc1c(C)nc2ncnn2c1NCCc1ccc(Cl)cc1,23.3%
9,Cc1sc2ncnc(Sc3nnnn3-c3ccccc3)c2c1C,0.37%
10,CC(=O)Nc1ccc(S(=O)(=O)Oc2ccccc2N2CCCCC2)cc1,-3.48%
11,Cc1ccc(N=Nc2ccc3ccccc3c2O)cc1,30.8%
12,CC(=O)/C=C/c1ccc2ccccc2n1,-15.9%
13,Cc1cccc(NNC(=O)C(=O)NNc2cccc(C)c2)c1,18.6%
14,O=C(N/N=C\c1cc(Br)ccc1O)c1ccc(S(=O)(=O)N2CCCCC2)cc1,72.3% (active)
15,Cc1ccc2c(c1)/C(=C/c1ccc(F)cc1)C(=O)N2,7.93%
16,CCC(=O)NC(c1cccs1)c1ccc2cccnc2c1O (stereo not given),33.1%
17,O=C(N/N=C/c1ccc(O)cc1O)c1ccc(NC(=O)C2CCCCC2)cc1,9.15%
18,c1ccc(-n2nnnc2NCCCN2CCOCC2)cc1,-14.3%
19,COc1ccccc1NS(=O)(=O)c1cc(NC(=O)c2[nH]c(C)c(C(C)=O)c2C)ccc1N1CCOCC1,15.5%
20,Cc1nnsc1-c1onc(C)c1C(=O)Nc1cc(Cl)cc(Cl)c1,15.8%
